According to paper PMC4336329 (PLoS ONE, 2015):
Hit rate of the full screen: of about 310,000 compounds, about 14,000 (4.5%) showed an effect of 50% or more. The effect is printed as a negative number. What follows is part of a selection rich in strong results, with near analogues and random picks from the rest.

Molecular target: human ether-à-go-go-related gene (hERG) potassium channel (human, UniProt Q12809)
Test: primary screen, population patch clamp on CHO cells stably expressing hERG; higher = less effect of the substance
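Also: peak tail current of the secondary pulse compared with the same well before compound.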

Sequence of human ether-à-go-go-related gene (hERG) potassium channel (Q12809 whole entry, looked up): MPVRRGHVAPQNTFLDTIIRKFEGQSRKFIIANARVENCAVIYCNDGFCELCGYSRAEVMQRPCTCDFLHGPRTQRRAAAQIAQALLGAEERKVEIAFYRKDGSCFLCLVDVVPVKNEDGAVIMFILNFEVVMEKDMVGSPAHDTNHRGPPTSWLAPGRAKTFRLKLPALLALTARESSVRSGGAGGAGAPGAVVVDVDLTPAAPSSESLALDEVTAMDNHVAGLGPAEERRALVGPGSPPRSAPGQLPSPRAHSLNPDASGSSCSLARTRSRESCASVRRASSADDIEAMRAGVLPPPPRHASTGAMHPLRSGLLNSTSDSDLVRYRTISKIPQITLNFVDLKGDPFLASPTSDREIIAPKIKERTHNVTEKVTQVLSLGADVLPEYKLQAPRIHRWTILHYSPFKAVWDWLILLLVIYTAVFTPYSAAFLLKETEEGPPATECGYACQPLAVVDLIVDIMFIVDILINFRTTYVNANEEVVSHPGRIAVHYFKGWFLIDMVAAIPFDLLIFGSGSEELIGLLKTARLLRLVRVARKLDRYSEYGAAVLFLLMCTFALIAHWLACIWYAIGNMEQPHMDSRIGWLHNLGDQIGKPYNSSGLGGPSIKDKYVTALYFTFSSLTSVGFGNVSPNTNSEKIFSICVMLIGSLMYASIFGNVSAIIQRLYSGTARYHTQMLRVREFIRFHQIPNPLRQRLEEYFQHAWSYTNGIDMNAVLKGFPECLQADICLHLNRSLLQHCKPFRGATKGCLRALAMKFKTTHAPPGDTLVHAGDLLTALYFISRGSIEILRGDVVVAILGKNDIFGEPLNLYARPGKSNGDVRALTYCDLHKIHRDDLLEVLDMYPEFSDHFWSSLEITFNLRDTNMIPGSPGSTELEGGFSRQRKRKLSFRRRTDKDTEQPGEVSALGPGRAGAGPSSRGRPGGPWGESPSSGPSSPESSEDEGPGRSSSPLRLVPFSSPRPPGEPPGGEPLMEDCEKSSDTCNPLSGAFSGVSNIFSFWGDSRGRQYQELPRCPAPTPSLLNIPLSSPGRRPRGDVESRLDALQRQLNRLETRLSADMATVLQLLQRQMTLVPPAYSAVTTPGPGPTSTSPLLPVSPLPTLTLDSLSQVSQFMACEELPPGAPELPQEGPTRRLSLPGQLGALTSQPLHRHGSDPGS

Row | SMILES | hERG current change (%, negative = inhibition) at 10uM [%]
1 | CSCCNC(=O)c1ccc(OC2CCN(CCc3ccccc3)CC2)cc1 | -64.6
2 | O=C(CSc1ccc(F)cc1)N1CCOCC1 | 16.2
3 | O=C(CN1CCCCCC1)NCc1ccccc1 | 10.1
4 | COc1ccc(C(=O)C2CCCN(C3CSCCSC3)C2)c(OC)c1 (stereo not shown) | -43.6
5 | Cc1ccccc1CN(C)CCc1ccccn1.O=C(O)C(=O)O | -7.25
6 | CCOc1ccc(N2CC(C(=O)N3CCc4ccccc4C3)CC2=O)cc1 (stereo not shown) | -75
7 | O=C1C(=O)N(CCN2CCOCC2)C(c2ccccc2F)/C1=C(\O)c1ccc(S(=O)(=O)N2CCOCC2)cc1 (stereo not shown) | 11.5
8 | CCc1nn(C(C)C(=O)N2CC(C)CC(C)C2)c(=O)c2cc3occc3n12 (stereo not shown) | -7.58
9 | CN1CCN(c2nc(-c3ccc(Cl)c(Cl)c3)nc3ccccc23)CC1 | 6.63
10 | CSCCC(NC(=O)c1ccc([N+](=O)[O-])cc1Cl)C(=O)OC(C)C(=O)NCc1ccco1 (stereo not shown) | -61.7
11 | Cc1ccc(SCCC(=O)Nc2ccccc2Br)cc1 | 12.8
12 | CCS(=O)(=O)Nc1ccc(Cc2ccc(NS(=O)(=O)CC)cc2)cc1 | -7.91
13 | O=C(Nc1ccc(F)cc1)C1CCN(c2ncnc3c2nc2n3CCCCC2)CC1 | -7.35
14 | CC(=O)Nc1ccc(C(=O)Nc2cccc(S(=O)(=O)NC3=NCCC3)c2)cc1 | 4.95
15 | COc1ccc(C(=O)C2CCCN(C3Cc4ccccc4C3)C2)cc1OC (stereo not shown) | -76.6
16 | COc1ccc(C)cc1S(=O)(=O)N(CC(=O)NCc1ccc(Cl)cc1)Cc1ccccc1 | 8.35
17 | CC1(OC(=O)CCc2ccccc2)C(=O)C=C2C=C(c3ccc(C#N)cc3)N(C3CCCC3)C=C2C1=O (stereo not shown) | -49.7
18 | CCC(=O)NC(c1cccs1)c1cc([N+](=O)[O-])c2cccnc2c1O (stereo not shown) | 15
19 | O=C1CCCN1c1ccc(S(=O)(=O)N2CCN(c3ccccc3)CC2)cc1 | 16.3
20 | CC1CCCCN1Cc1c(O)ccc2c(=O)c(-c3ccccc3)coc12 (stereo not shown) | -38.2
21 | COC(=O)c1sc2nc(SCc3cccc(Cl)c3)n(N)c(=O)c2c1C | 1.39
22 | Cc1ccc(/C=C2\SC(=S)N(CCC(=O)NNS(=O)(=O)c3ccc(C)cc3)C2=O)cc1 | 28.8
23 | COc1ccc(NS(=O)(=O)c2ccc(NS(=O)(=O)c3cccs3)cc2)cc1 | 11.8
24 | COC(=O)c1ccccc1S(=O)(=O)Nc1ccc(OC)nc1 | -0.17
25 | OCC1(Cc2ccccc2C(F)(F)F)CCN(Cc2ccccc2)CC1 | -41.3

Row | SMILES | hERG current change (%, negative = inhibition) at 10uM [%]
26 | COc1ccc(CCC(=O)Nc2cccc(Cl)c2)cc1 | -1.25
27 | Cn1c(SCC(=O)c2cccs2)nnc1-c1ccco1 | 11.8
28 | Cc1cc(-n2nc3ccccc3n2)c(O)c([N+](=O)[O-])c1 | 6.11
29 | CCC(C(=O)Nc1ccccc1)c1ccccc1 (stereo not shown) | 7.86
30 | COc1ccccc1C(=O)Nc1ccc2c(c1)nc(CN1CCN(C(C)=O)CC1)n2C | -80
31 | CCCNC(=O)C1CCN(c2ccc(S(=O)(=O)N3CCOCC3)cc2Cl)CC1 | 6.36
32 | Cc1ccc(C(C)C)c(OCc2nn(CC(=O)c3ccc(OC(F)F)cc3)c3[n+]2CCCCC3)c1.[Br-] | -72.5
33 | CCC1CCCCN1CCCNC(=O)Cn1ncc2c([nH]c3ccc(C)cc32)c1=O (stereo not shown) | -6.66
34 | CC(=O)Nc1ccc(N(C(=O)Cc2cccs2)C(C(=O)NC2CCCC2)c2ccncc2)cc1 (stereo not shown) | 9.17
35 | CCOC(=O)CC(C#N)c1cn(C)c2ccccc12 (stereo not shown) | -17.8
36 | CCn1c(CNC(=O)c2cccnc2)cc2ccccc21 | 2.41
37 | Clc1ccc(SCc2cn3ccccc3n2)cc1 | -18.1
38 | O=C(CNc1cccc(S(=O)(=O)N2CCCCCC2)c1)Nc1cccc([N+](=O)[O-])c1 | -71.9
39 | O=C(O)C(=O)O.O=C(c1ccccc1)N1CCN(Cc2ccccc2)CC1 | -9.23
40 | CCCN(CCC)Cc1cc(=O)oc2cc3c(cc12)CCC3 | -9.37
41 | O=C(Nc1ccc(F)c(Cl)c1)c1ccccc1 | 0.672
42 | Cc1cc(Cl)ccc1C(=O)C1CCCN(C2CCSCC2)C1 (stereo not shown) | -74.3
43 | Cn1c(=O)c2c(ncn2CC(=O)OCC(=O)NC(c2ccccc2)c2ccccc2)n(C)c1=O | -2.22
44 | COc1ccc(CCNC(=O)COc2ncnc3ccccc23)cc1OC | 16.3
45 | CN(Cc1ccccc1)C(=O)C1CCN(S(=O)(=O)c2ccc(-n3cnnn3)cc2)CC1 | -75.2
46 | COc1ccccc1NC(=O)CSc1nnc(CC(=O)Nc2ccccc2F)n1C | 11.4
47 | COCCCn1cc(C(=O)c2cc(OC)ccc2OCC(=O)Nc2cc(C)on2)cc(C#N)c1=O | -53
48 | COc1ccc(CCN(C)C(=O)c2ccc(C)c(S(=O)(=O)N3CCCCC3)c2)cc1OC | -20.9
49 | Cc1cccc(CSCCNC(=O)CN(c2cc(C)cc(C)c2)S(C)(=O)=O)c1 | -23.9
